# From article PMC11006913
# Tests used:
# Experiment in all cases: PBM; 200 nM protein, PBS
# Conditions in all cases: dsDNA, one strand shown
# HESX1 [1] = molecular target: HESX1 (Homo sapiens, UniProt Q9UBX0 95-180, R165K)
# HESX1 [2] = molecular target: HESX1 (Homo sapiens, UniProt Q9UBX0 95-180)
# HESX1 [3] = molecular target: HESX1 (Homo sapiens, UniProt Q9UBX0 95-180, R109Q)
# HESX1 [4] = molecular target: HESX1 (Homo sapiens, UniProt Q9UBX0 95-180, P111T)
# HESX1 [5] = molecular target: HESX1 (Homo sapiens, UniProt Q9UBX0 95-180, F115L)
# HESX1 (Homo sapiens, UniProt Q9UBX0 95-180, F115L), sequence (Q9UBX0 95-180 F115L): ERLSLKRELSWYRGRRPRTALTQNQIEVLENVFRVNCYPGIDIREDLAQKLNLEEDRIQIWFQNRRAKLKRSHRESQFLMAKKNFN
# SHOX [6] = molecular target: SHOX (Homo sapiens, UniProt O15266 103-189)
# SHOX (Homo sapiens, UniProt O15266 103-189), sequence (O15266 103-189): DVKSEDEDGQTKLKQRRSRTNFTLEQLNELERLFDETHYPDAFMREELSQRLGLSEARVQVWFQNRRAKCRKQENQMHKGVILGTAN
# ALX4 [7] = molecular target: ALX4 (Homo sapiens, UniProt Q9H161 200-286)
# ALX4 (Homo sapiens, UniProt Q9H161 200-286), sequence (Q9H161 200-286): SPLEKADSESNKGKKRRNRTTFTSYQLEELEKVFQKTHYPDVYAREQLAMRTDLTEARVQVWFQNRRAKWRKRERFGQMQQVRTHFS
# ALX4 [8] = molecular target: ALX4 (Homo sapiens, UniProt Q9H161 200-286, Q225E)
# ALX4 (Homo sapiens, UniProt Q9H161 200-286, Q225E), sequence (Q9H161 200-286 Q225E): as the sequence (Q9H161 200-286) above, with Q26E counted along it
# MSX2 [9] = molecular target: MSX2 (Homo sapiens, UniProt P35548 130-214, R199I)
# MSX2 (Homo sapiens, UniProt P35548 130-214, R199I), sequence (P35548 130-214 R199I): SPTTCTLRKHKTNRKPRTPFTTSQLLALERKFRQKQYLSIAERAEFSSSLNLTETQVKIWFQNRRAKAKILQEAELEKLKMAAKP
# SHOX [10] = molecular target: SHOX (Homo sapiens, UniProt O15266 103-189, R173C)
# SHOX (Homo sapiens, UniProt O15266 103-189, R173C), sequence (O15266 103-189 R173C): as the sequence (O15266 103-189) above, with R71C counted along it
# MSX2 [11] = molecular target: MSX2 (Homo sapiens, UniProt P35548 130-214)
# MSX2 (Homo sapiens, UniProt P35548 130-214), sequence (P35548 130-214): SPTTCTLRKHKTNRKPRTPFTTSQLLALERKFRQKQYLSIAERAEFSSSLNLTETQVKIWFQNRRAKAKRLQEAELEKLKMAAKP
# ALX3 [12] = molecular target: ALX3 (Homo sapiens, UniProt O95076 139-225)
# ALX3 (Homo sapiens, UniProt O95076 139-225), sequence (O95076 139-225): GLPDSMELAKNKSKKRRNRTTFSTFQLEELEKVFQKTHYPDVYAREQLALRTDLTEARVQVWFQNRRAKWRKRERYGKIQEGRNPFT
# PROP1 [13] = molecular target: PROP1 (Homo sapiens, UniProt O75360 56-141)
# PROP1 (Homo sapiens, UniProt O75360 56-141), sequence (O75360 56-141): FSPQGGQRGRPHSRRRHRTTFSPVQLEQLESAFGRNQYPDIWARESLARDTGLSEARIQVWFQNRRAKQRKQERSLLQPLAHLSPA
# PROP1 [14] = molecular target: PROP1 (Homo sapiens, UniProt O75360 56-141, R99H)
# PROP1 (Homo sapiens, UniProt O75360 56-141, R99H), sequence (O75360 56-141 R99H): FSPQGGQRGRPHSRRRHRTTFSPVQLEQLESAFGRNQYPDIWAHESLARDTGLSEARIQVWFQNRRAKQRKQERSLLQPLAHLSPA
# PROP1 [15] = molecular target: PROP1 (Homo sapiens, UniProt O75360 56-141, F88S)
# PROP1 (Homo sapiens, UniProt O75360 56-141, F88S), sequence (O75360 56-141 F88S): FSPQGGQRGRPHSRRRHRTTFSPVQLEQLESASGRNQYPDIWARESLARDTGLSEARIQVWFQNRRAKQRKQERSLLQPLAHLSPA
# MSX2 [16] = molecular target: MSX2 (Homo sapiens, UniProt P35548 130-214, F161Y)
# MSX2 (Homo sapiens, UniProt P35548 130-214, F161Y), sequence (P35548 130-214 F161Y): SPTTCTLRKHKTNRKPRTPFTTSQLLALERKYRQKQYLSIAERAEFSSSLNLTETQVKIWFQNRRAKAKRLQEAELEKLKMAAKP
# ALX3 [17] = molecular target: ALX3 (Homo sapiens, UniProt O95076 139-225, N203S)
# ALX3 (Homo sapiens, UniProt O95076 139-225, N203S), sequence (O95076 139-225 N203S): as the sequence (O95076 139-225) above, with N65S counted along it
# HOXA7 [18] = molecular target: HOXA7 (Homo sapiens, UniProt P31268 116-202)
# HOXA7 (Homo sapiens, UniProt P31268 116-202), sequence (P31268 116-202): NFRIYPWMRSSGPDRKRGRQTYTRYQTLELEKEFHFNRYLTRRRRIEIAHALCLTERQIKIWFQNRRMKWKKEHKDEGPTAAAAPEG
# HOXA7 [19] = molecular target: HOXA7 (Homo sapiens, UniProt P31268 116-202, W177C)
# HOXA7 (Homo sapiens, UniProt P31268 116-202, W177C), sequence (P31268 116-202 W177C): as the sequence (P31268 116-202) above, with W62C counted along it
# HESX1 (Homo sapiens, UniProt Q9UBX0 95-180), sequence (Q9UBX0 95-180): as the sequence (Q9UBX0 95-180 F115L) above, with L21F counted along it
# HESX1 (Homo sapiens, UniProt Q9UBX0 95-180, P111T), sequence (Q9UBX0 95-180 P111T): as the sequence (Q9UBX0 95-180 F115L) above, with P17T, L21F counted along it
# HESX1 (Homo sapiens, UniProt Q9UBX0 95-180, R165K), sequence (Q9UBX0 95-180 R165K): as the sequence (Q9UBX0 95-180 F115L) above, with L21F, R71K counted along it
# HESX1 (Homo sapiens, UniProt Q9UBX0 95-180, R109Q), sequence (Q9UBX0 95-180 R109Q): as the sequence (Q9UBX0 95-180 F115L) above, with R15Q, L21F counted along it
sequence,measurement,setting,value
CCAGCGCG,binding signal,HESX1 [1],"6.43 upbm affinity estimate (log intensity, higher = more binding, comparable within an allelic series)"
same,binding signal,HESX1 [2],"6.41 upbm affinity estimate (log intensity, higher = more binding, comparable within an allelic series)"
same,binding signal,HESX1 [3],"6.45 upbm affinity estimate (log intensity, higher = more binding, comparable within an allelic series)"
same,binding signal,HESX1 [4],"6.49 upbm affinity estimate (log intensity, higher = more binding, comparable within an allelic series)"
same,binding signal,HESX1 [5],"6.43 upbm affinity estimate (log intensity, higher = more binding, comparable within an allelic series)"
AATTAGCT,binding signal,HESX1 [1],"11.6 upbm affinity estimate (log intensity, higher = more binding, comparable within an allelic series)"
same,binding signal,SHOX [6],"11.7 upbm affinity estimate (log intensity, higher = more binding, comparable within an allelic series)"
same,binding signal,ALX4 [7],"13.6 upbm affinity estimate (log intensity, higher = more binding, comparable within an allelic series)"
same,binding signal,ALX4 [8],"12.7 upbm affinity estimate (log intensity, higher = more binding, comparable within an allelic series)"
same,binding signal,HESX1 [2],"11.6 upbm affinity estimate (log intensity, higher = more binding, comparable within an allelic series)"
same,binding signal,MSX2 [9],"12.3 upbm affinity estimate (log intensity, higher = more binding, comparable within an allelic series)"
same,binding signal,SHOX [10],"9.43 upbm affinity estimate (log intensity, higher = more binding, comparable within an allelic series)"
same,binding signal,MSX2 [11],"13.3 upbm affinity estimate (log intensity, higher = more binding, comparable within an allelic series)"
same,binding signal,ALX3 [12],"12.2 upbm affinity estimate (log intensity, higher = more binding, comparable within an allelic series)"
same,binding signal,PROP1 [13],"11 upbm affinity estimate (log intensity, higher = more binding, comparable within an allelic series)"
same,binding signal,HESX1 [3],"8.93 upbm affinity estimate (log intensity, higher = more binding, comparable within an allelic series)"
same,binding signal,PROP1 [14],"10.9 upbm affinity estimate (log intensity, higher = more binding, comparable within an allelic series)"
same,binding signal,HESX1 [4],"10.4 upbm affinity estimate (log intensity, higher = more binding, comparable within an allelic series)"
same,binding signal,PROP1 [15],"7.6 upbm affinity estimate (log intensity, higher = more binding, comparable within an allelic series)"
same,binding signal,MSX2 [16],"12.9 upbm affinity estimate (log intensity, higher = more binding, comparable within an allelic series)"
same,binding signal,HESX1 [5],"7.79 upbm affinity estimate (log intensity, higher = more binding, comparable within an allelic series)"
same,binding signal,ALX3 [17],"8.56 upbm affinity estimate (log intensity, higher = more binding, comparable within an allelic series)"
CGCCCGAG,binding signal,PROP1 [13],"6.84 upbm affinity estimate (log intensity, higher = more binding, comparable within an allelic series)"
same,binding signal,PROP1 [14],"6.77 upbm affinity estimate (log intensity, higher = more binding, comparable within an allelic series)"
same,binding signal,PROP1 [15],"6.6 upbm affinity estimate (log intensity, higher = more binding, comparable within an allelic series)"
CTACTTAA,binding signal,PROP1 [13],"8.53 upbm affinity estimate (log intensity, higher = more binding, comparable within an allelic series)"
same,binding signal,PROP1 [14],"8.11 upbm affinity estimate (log intensity, higher = more binding, comparable within an allelic series)"
same,binding signal,PROP1 [15],"7.26 upbm affinity estimate (log intensity, higher = more binding, comparable within an allelic series)"
ATAATGGG,binding signal,HOXA7 [18],"11.2 upbm affinity estimate (log intensity, higher = more binding, comparable within an allelic series)"
same,binding signal,HOXA7 [19],"8.88 upbm affinity estimate (log intensity, higher = more binding, comparable within an allelic series)"
CCGACGCC,binding signal,HOXA7 [18],"8.58 upbm affinity estimate (log intensity, higher = more binding, comparable within an allelic series)"
same,binding signal,HOXA7 [19],"8.45 upbm affinity estimate (log intensity, higher = more binding, comparable within an allelic series)"
CGGTCGGC,binding signal,ALX4 [7],"8.27 upbm affinity estimate (log intensity, higher = more binding, comparable within an allelic series)"
same,binding signal,ALX4 [8],"7.99 upbm affinity estimate (log intensity, higher = more binding, comparable within an allelic series)"
same,binding signal,ALX3 [12],"7.68 upbm affinity estimate (log intensity, higher = more binding, comparable within an allelic series)"
same,binding signal,ALX3 [17],"7.69 upbm affinity estimate (log intensity, higher = more binding, comparable within an allelic series)"
CACGGGCC,binding signal,ALX3 [12],"7.66 upbm affinity estimate (log intensity, higher = more binding, comparable within an allelic series)"
same,binding signal,ALX3 [17],"7.68 upbm affinity estimate (log intensity, higher = more binding, comparable within an allelic series)"
ACCGTGTC,binding signal,HOXA7 [18],"8.54 upbm affinity estimate (log intensity, higher = more binding, comparable within an allelic series)"
same,binding signal,HOXA7 [19],"8.46 upbm affinity estimate (log intensity, higher = more binding, comparable within an allelic series)"
CCGCCTCC,binding signal,MSX2 [9],"9.48 upbm affinity estimate (log intensity, higher = more binding, comparable within an allelic series)"
same,binding signal,MSX2 [11],"9.45 upbm affinity estimate (log intensity, higher = more binding, comparable within an allelic series)"
same,binding signal,MSX2 [16],"9.54 upbm affinity estimate (log intensity, higher = more binding, comparable within an allelic series)"
CCCTGGCC,binding signal,MSX2 [9],"9.39 upbm affinity estimate (log intensity, higher = more binding, comparable within an allelic series)"
same,binding signal,MSX2 [11],"9.37 upbm affinity estimate (log intensity, higher = more binding, comparable within an allelic series)"
same,binding signal,MSX2 [16],"9.41 upbm affinity estimate (log intensity, higher = more binding, comparable within an allelic series)"
CAGCGGCC,binding signal,ALX3 [12],"7.75 upbm affinity estimate (log intensity, higher = more binding, comparable within an allelic series)"
same,binding signal,ALX3 [17],"7.77 upbm affinity estimate (log intensity, higher = more binding, comparable within an allelic series)"
GCGTGCGA,binding signal,ALX4 [7],"7.96 upbm affinity estimate (log intensity, higher = more binding, comparable within an allelic series)"
same,binding signal,ALX4 [8],"8.17 upbm affinity estimate (log intensity, higher = more binding, comparable within an allelic series)"
GCTGGGCC,binding signal,ALX3 [12],"7.62 upbm affinity estimate (log intensity, higher = more binding, comparable within an allelic series)"
same,binding signal,ALX3 [17],"7.64 upbm affinity estimate (log intensity, higher = more binding, comparable within an allelic series)"
AGCCCGGG,binding signal,MSX2 [9],"9.38 upbm affinity estimate (log intensity, higher = more binding, comparable within an allelic series)"
same,binding signal,MSX2 [11],"9.25 upbm affinity estimate (log intensity, higher = more binding, comparable within an allelic series)"
same,binding signal,MSX2 [16],"9.37 upbm affinity estimate (log intensity, higher = more binding, comparable within an allelic series)"
CCCCTGCG,binding signal,ALX3 [12],"7.85 upbm affinity estimate (log intensity, higher = more binding, comparable within an allelic series)"
same,binding signal,ALX3 [17],"7.66 upbm affinity estimate (log intensity, higher = more binding, comparable within an allelic series)"
AGCCGGGG,binding signal,ALX4 [7],"8.22 upbm affinity estimate (log intensity, higher = more binding, comparable within an allelic series)"
same,binding signal,ALX4 [8],"8.28 upbm affinity estimate (log intensity, higher = more binding, comparable within an allelic series)"
CCGGACCG,binding signal,HOXA7 [18],"8.43 upbm affinity estimate (log intensity, higher = more binding, comparable within an allelic series)"
same,binding signal,HOXA7 [19],"8.36 upbm affinity estimate (log intensity, higher = more binding, comparable within an allelic series)"
ACCGGTCC,binding signal,HOXA7 [18],"8.49 upbm affinity estimate (log intensity, higher = more binding, comparable within an allelic series)"
same,binding signal,HOXA7 [19],"8.3 upbm affinity estimate (log intensity, higher = more binding, comparable within an allelic series)"
CAGAGCCG,binding signal,HOXA7 [18],"8.45 upbm affinity estimate (log intensity, higher = more binding, comparable within an allelic series)"
same,binding signal,HOXA7 [19],"8.36 upbm affinity estimate (log intensity, higher = more binding, comparable within an allelic series)"
